For 24 compounds, growth results are on record in PubChem BioAssay (NCI).

Compounds without any hit were thinned out: in the full panel of roughly 83,000, 20% have a hit.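 Method: cells in 96-well plates; compound added at one concentration; 48 h incubation; percent growth measured; values under 10 scored active.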 Calls of active or inactive are those of the source.

The experiment has as its system HL-60(TB) leukemia. In words: NCI-60 one-dose screen, 48 h (100 = growth as untreated, 0 = no growth, -100 = all killed). To be noted: 10 µM unless noted.
Consider `NC(=O)c1ccc2nc3c(n2c1)C(=O)C(=O)c1ccccc1-3`, for which the growth is -42.2% (active). Next, `COC(=O)c1cc(-c2ccc(S(C)(=O)=O)cc2)[nH]c1N/N=C/c1c(Cl)cccc1Cl`: -22.3% (active); `COc1ccc(C2=C(c3ccccc3)c3ccc(OC(C)=O)cc3OC2(C)C)cc1`: -17.1% (active); `CN1CCN(Cc2ccc(C(=O)Nc3cncc(C#Cc4cnc5cccnn45)c3)cc2C(F)(F)F)CC1`: 1.37% (active). Take `CCOC(=O)/C(=C/CC/C(C)=C/CC/C(C)=C/CCc1ccoc1)CC(=O)N1CCCCC1`: the growth is -35.2% (active).

As to `C=C(C)[C@@H]1CC[C@]2(C(=O)NCCCN(CCC#N)CCC#N)CC[C@]3(C)[C@H](CC[C@@H]4[C@@]5(C)CCC(=O)C(C)(C)[C@@H]5CC[C@]43C)[C@@H]12`, the growth was 100% (inactive). With `NC(=O)NNC(=O)c1ccccc1`, the growth is 103% (inactive). Turning to `CCCCc1ccc2nc(NC(=O)OC)[nH]c2c1`, the growth is -65.6% (active). For `COc1ccc(-c2ccc(NC(=O)Nc3ccc(Cl)c(C(F)(F)F)c3)c(C)n2)cc1`, the growth is 32.3% (inactive). Next, `O=S1(=O)OC(c2cc(Cl)c(O)c(Br)c2)(c2cc(Cl)c(O)c(Br)c2)c2ccccc21`: 92.4% (inactive). Take `CN(C)CN1CCN(c2ccc3nc(-c4ccc5nc(-c6ccc(C(F)(F)F)cc6)[nH]c5c4)[nH]c3c2)CC1`: the growth is 59.6% (inactive). `Cc1cccc(Oc2ccc(Nc3ncnc4ccc(NC(=O)CN(C)C)cc34)cc2Cl)c1`: the growth is -48% (active). As to `Oc1ccc(/C=C/c2ccccc2)cc1`, the growth is 34.1% (inactive). With `CC(=O)c1cc2c(N)c(C(=O)Nc3ccccn3)sc2nc1C`, the growth is 83.3% (inactive). Next, `Cc1c(Cl)cccc1NC(=S)NC(=O)c1ccccc1`: 92.9% (inactive); `COc1ccc2[nH]c(O)c(N=NC(=O)c3oc4ccccc4c3C)c2c1`: 53.9% (inactive); `C(=C\c1cn(-c2ccccc2)nc1-c1ccccc1)/c1nnc(-c2c[nH]c3ccccc23)o1`: 98.1% (inactive). As to `CNS(=O)(=O)Nc1nccc(Cc2c(C)c3ccc(Oc4ncccn4)cc3oc2=O)c1F`, the growth is 27.9% (inactive).

Regarding `CCOC(=O)/C(C)=C\c1ccc(OC)c(OC)c1`, the growth was 88.4% (inactive).

As for `CCCCC[C@H](O)C/C=C1/C(=O)C=C[C@@H]1C/C=C\CCCC(=O)OC`, the growth is 25.1% (inactive). For `[2H]c1nc(=Nc2cc(NC(=O)C=C)c(N(C)CCN(C)C)cc2OC)[nH]c(-c2cn(C([2H])([2H])[2H])c3ccccc23)c1[2H]`, the growth was -37.8% (active). As for `O=c1[nH]c2ccc(Br)cc2c2c1C(c1ccc(Cl)cc1)c1c(ncn3nc(-c4ccco4)nc13)O2` (centres undefined), the growth is 72.7% (inactive). For the compound `CC(C)C1=C[C@@]23CC[C@H]4[C@](C)(COCCC#N)CCC[C@]4(C)[C@H]2C[C@@H]1[C@@H]1[C@H]3[C@@H](OCCC#N)CC[C@@H]1OCCC#N`, the growth was -42.7% (active).

Turning to `CCCC(=O)Oc1ccc(/C(=C(/CC)Cc2ccccc2)c2ccc(OCCN3CCCC3)cc2)cc1`, the growth was 89.2% (inactive).
